In PubChem BioAssay (NCI):
The panel holds about 83,000 compounds, 20% with a hit somewhere; the sample as a whole holds those more often.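 Plates (96-well) were seeded with cells, treated with compound at one concentration, and incubated for 48 hours before percent growth was determined.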 A number with no mark means an inactive call. Calls of active or inactive are those of the source. Rule for the calls: active = growth percent below 10; inactive = the rest.

Experiments:
Test in all cases: NCI-60 one-dose screen, 48 h (100 = growth as untreated, 0 = no growth, -100 = all killed)
Conditions in all cases: 10 µM unless noted
NCI-H23 lung = tested on: NCI-H23 lung
NCI-H226 lung = tested on: NCI-H226 lung
NCI-H322M lung = tested on: NCI-H322M lung
HOP-62 NSCLC = tested on: HOP-62 NSCLC
NCI-H460 lung = tested on: NCI-H460 lung
HOP-92 NSCLC = tested on: HOP-92 NSCLC
NCI-H522 lung = tested on: NCI-H522 lung
A549/ATCC NSCLC = tested on: A549/ATCC NSCLC
786-0 renal = tested on: 786-0 renal
COLO 205 colon = tested on: COLO 205 colon

Compound | growth (NCI-H23 lung) | growth (NCI-H226 lung) | growth (NCI-H322M lung) [%] | growth (HOP-62 NSCLC) | growth (NCI-H460 lung) | growth (HOP-92 NSCLC) | growth (NCI-H522 lung) | growth (A549/ATCC NSCLC) | growth (786-0 renal) | growth (COLO 205 colon)
COc1ccc(NC(=O)c2sc3nc(C)c(C(=O)c4ccc(OC)cc4)cc3c2N)cc1 | 73.9% | 87.9% | 40.3 | 43% | 9.29% (active) | 67.3% | 40.7% | 24.6% | 59.9% | 42.9%
CS(=O)(=O)c1ccc(-c2cc(-c3nnc(SCC(=O)Nc4ccc(C(=O)/C=C/c5ccc(Cl)cc5)cc4)n3-c3ccccc3)c3ccccc3n2)cc1 | 97.8% | 94.6% | 89.8 | 95.1% | 99.1% | 110% | 90% | 91.5% | 93% | 106%
Cc1ccccc1CNc1ccc(N2CCOCC2)cc1 | 99.1% | 107% | 98.3 | 117% | 112% | 115% | 101% | 103% | 107% | 108%
CC(=O)N1N=C(c2cccc(Nc3ccncc3)c2)CC1c1ccccc1 (stereo not given) | 93.3% | 95.3% | 93.3 | 92.5% | 95.1% | 55.9% | 91.7% | 85.2% | 4.92% (active) | 81.5%
FCc1nc2nc(Cl)c(Cl)nc2[nH]1 | 99.3% | 104% | 113 | 94.8% | 108% | 81.2% | 95.9% | 98.9% | 103% | 109%
O=C(NNc1nc(Cl)nc(N2CCN(C(c3ccccc3)c3ccccc3)CC2)n1)c1ccccc1 | -9.53% (active) | 48% | 32 | 47.6% | 86.3% | 52.2% | -68.3% (active) | 98.7% | 70.5% | 24.1%
CS(=O)(=O)Nc1cc(-c2ccc3ncnc(Nc4ccc5[nH]ncc5c4)c3c2)cnc1Cl | 86% | 75% | 74.1 | 55.2% | 94.1% | 0.913% (active) | 60.6% | 91.8% | 79.6% | 81.7%
COc1ccc(C(=O)c2cc(C)c(OC)c(C)c2)c(OC)c1N(C(=O)C(Cl)Cl)C(=O)C(Cl)Cl | 21.9% | 15.9% | 41.5 | 17.7% | 2% (active) | 2.49% (active) | 11% | 13.6% | 14.1% | -34.6% (active)
CCCCCOc1ccc(/C=N/Nc2cc(C)nc3ccc(Br)cc23)cc1 | 75.1% | 91.5% | 65.1 | 58.1% | -57.9% (active) | 69.7% | 1.99% (active) | 2.38% (active) | -90.9% (active) | -50.4% (active)
COc1cccc(CCC(=O)c2cc3c(N)c(C(=O)Nc4ccccc4)sc3nc2C)c1 | 67.9% | 71.5% | 52.7 | 45.1% | 11.7% | 74.2% | 37.5% | 39.6% | 50.2% | 37.1%
CN1CCCC1=Nc1ccccc1 | 93.7% | 104% | 99.2 | 103% | 111% | 89% | 83.2% | 97.9% | 115% | 110%
C=CCn1c(SCC(=O)Nc2ccc(C(=O)/C=C/c3cc(OC)c(OC)c(OC)c3)cc2)nnc1-c1cc(OC)c(OC)c(OC)c1 | 55.2% | 35.9% | 85.5 | 55% | 31.4% | 82.2% | 47% | 47.2% | 53.6% | 41.2%
Cn1c2c(Cl)c(Cl)ccc2c2cc(N)[nH]c(=O)c21 | 76.2% | 59.2% | 103 | 51.3% | 81.9% | 29.9% | 92.4% | 15.1% | 70.2% | 92.1%
COc1cc2nc(Cc3ccc(C)cc3)[nH]c(=O)c2cc1OC | 105% | 95.9% | 236 | 104% | 107% | 69.1% | 92.8% | 49.3% | 103% | 123%
CCN(CC)CCCC(C)Nc1cc(-c2cccc(OC(F)(F)F)c2)nc2ccc(N3CCCC3)cc12 (stereo not given) | 57.9% | 46.7% | 17.7 | 23.3% | -4.02% (active) | -5.67% (active) | 2.05% (active) | 10.7% | -19.7% (active) | -79% (active)
CC(=O)N1c2ccccc2NC2=C(C(=O)N(Cc3ccccc3)C2(C)C)C1c1ccco1 (stereo not given) | 20.9% | 65.7% | 44.6 | 33.1% | 4.83% (active) | 21.1% | 21.8% | 22% | 21.4% | 16.8%
O=C(Nc1nc2ccc(C(=O)N3CCN(c4ccc(Cl)c(Cl)c4)CC3)cc2s1)c1ccc(NCCc2ccccc2)c([N+](=O)[O-])c1 | 93.3% | 87.8% | 95.5 | 96.6% | 110% | 91.7% | 75.9% | 97.9% | 107% | 108%
CCCCCCCCOc1ccc(/C=N/Nc2cc(C)nc3ccc(Cl)cc23)cc1 | 65.2% | 87.2% | 42.2 | -46.5% (active) | -63.4% (active) | 67.3% | -56.7% (active) | -37.3% (active) | -94% (active) | -36.2% (active)
O=C1CCCN1c1cccc2cccnc12 | 92.9% | 98.8% | 102 | 94.4% | 102% | 103% | 96% | 99% | 97.5% | 108%
O=C(Nc1ccc(F)cc1)c1c(NC(=O)C(F)(F)F)sc2c1CCCCC2 | -5.63% (active) | -6.78% (active) | 11 | -23.5% (active) | 2.16% (active) | -28.5% (active) | 2.42% (active) | 5.88% (active) | -10.4% (active) | -18.6% (active)
CCOC(=O)c1c(O)cc(-c2ccccc2)cc1-c1sc(N(C)Cc2ccccc2)nc1Cl | 98.7% | 94% | 106 | 104% | 102% | 91.3% | 86.4% | 98.8% | -97.1% (active) | 106%
O=C(N/N=C/c1ccncc1)c1ccccc1Nc1cccc(C(F)(F)F)c1 | 95.5% | 66.3% | 88.5 | 97.6% | 103% | 47.3% | 82% | 55.6% | 86.7% | 107%
Cc1ccc(C(c2c(O)c3cc(Br)ccc3[nH]c2=O)c2c(O)c3cc(Br)ccc3[nH]c2=O)cc1 | 86.7% | 74% | 96.7 | 77% | 89.5% | 74.1% | 77.8% | 89.5% | 92.6% | 111%
O=C1Nc2c(ccc(Cl)c2Cl)/C1=C/c1ccc([N+](=O)[O-])cc1 | 91.3% | 159% | 84.9 | 90.6% | 107% | 95.5% | 88.7% | 29.2% | 59.7% | 114%
O=S(=O)(O)c1cc(O)c2c(N=Nc3ccc(Nc4ccccc4)c4c(S(=O)(=O)O)cccc34)cc(S(=O)(=O)O)cc2c1 | 100% | 101% | 120 | 100% | 105% | 101% | 93.5% | 101% | 102% | 97.9%
COc1cc(-c2cc(=O)oc3cc(O)ccc23)cc(OC)c1OC | 88.1% | 87.3% | 96.7 | 87.6% | 69.5% | 54.2% | 80.2% | 90.1% | 99.7% | 99.4%
CCNC(=O)c1[nH]cc(-c2ccc(OC)cc2)c1-c1cc(OC)cc(OC)c1 | 91.9% | 88.7% | 97.7 | 97.5% | 99% | 72.9% | 62.6% | 91.3% | 95.6% | 105%
